In PubChem BioAssay AID1159580 (chemical genetic matrix, 2015):
Several values for one entry are separate records, joined by “and”; a condition that tells them apart may be missing. Equal values may be shown once. Hit rate of the full screen: of about 5,500 compounds, about 2,000 (36%) were called active. Another 18% or so got no clear call; they are omitted. No stated cut-off is given here; in the data, active means normalized growth mostly below about 0.91 (no sharp cut-off); inconclusive means no clear call, values can overlap the other calls; inactive means mostly above about 0.92. Some of the results follow.

Assay: chemical genetic growth profiling, strain panel (AID 1159580);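 further: tested at 20 µM; growth read once vehicle control cultures reached saturation at 30 °C; 1 = growth at the plate median or of vehicle wells; lower values mean less growth of the strain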
Settings: S. cerevisiae deletion strains, growth OD

Measured: normalized growth

C[C@@H]1CCC2[C@](C)(CO)[C@@H](O)CC[C@]2(C)[C@@]12CC[C@@](CO)(CCO)O2 (stereo partly specified)
inactive: locus YAL021C, strain ccr4, active compounds read low 0.991 | locus YAL026C, strain drs2, active compounds read low 0.985 | locus YAL030W, strain snc1, active compounds read low 0.987 | locus YBL061C, strain skt5, active compounds read low 0.967 | locus YBR009C, strain hhf1, active compounds read low 0.977 | locus YBR021W, strain FUR4, active compounds read low 0.998 | locus YBR023C, strain chs3, active compounds read low 0.983 | locus YBR171W, strain sec66, active compounds read low 0.965 | locus YBR229C, strain ROT2, active compounds read low 0.997 | locus YBR231C, strain swc5, active compounds read low 0.997 | locus YBR279W, strain paf1, active compounds read low 0.991 | locus YCL011C, strain gbp2, active compounds read low 0.994 | locus YCL016C, strain dcc1, active compounds read low 0.989 | locus YCL029C, strain bik1, active compounds read low 0.986 | locus YCL061C, strain MRC1, active compounds read low 0.975 | locus YCL069W, strain vba3, active compounds read low 0.979 | locus YCR088W, strain abp1, active compounds read low 0.979 | locus YDL005C, strain med2, active compounds read low 0.972 | locus YDL035C, strain GPR1, active compounds read low 1.02 | locus YDL040C, strain nat1, active compounds read low 0.972 | locus YDL074C, strain BRE1, active compounds read low 1 | locus YDL101C, strain DUN1, active compounds read low 1 | locus YDL134C, strain PPH21, active compounds read low 1.04 | locus YDL185W, strain tfp1, active compounds read low 0.987 | locus YDL192W, strain arf1, active compounds read low 0.994 | locus YDR001C, strain nth1, active compounds read low 0.986 | locus YDR069C, strain doa4, active compounds read low 0.963 | locus YDR101C, strain arx1, active compounds read low 0.995 | locus YDR137W, strain rgp1, active compounds read low 1.01 | locus YDR159W, strain sac3, active compounds read low 0.933 | locus YDR162C, strain NBP2, active compounds read low 1.06 | locus YDR195W, strain ref2 0.959 | locus YDR297W, strain sur2, active compounds read low 0.996 | locus YDR318W, strain mcm21, active compounds read low 0.994 | locus YDR334W, strain swr1, active compounds read low 0.976 | locus YDR335W, strain msn5, active compounds read low 0.978 | locus YDR388W, active compounds read low 0.974 | locus YDR392W, strain spt3, active compounds read low 0.975 | locus YDR502C, strain sam2, active compounds read low 1.01 | locus YEL003W, strain gim4, active compounds read low 0.974 | locus YEL037C, strain rad23, active compounds read low 0.968 | locus YEL061C, strain CIN8 (second series), active compounds read low 0.98 | locus YEL061C, strain CIN8, active compounds read low 1.01 | locus YER015W, strain faa2, active compounds read low 0.99 | locus YER016W, strain bim1, active compounds read low 0.981 | locus YER110C, active compounds read low 0.983 | locus YER111C, strain swi4, active compounds read low 0.959 | locus YER155C, strain BEM2 (second series), active compounds read low 0.958 | locus YER155C, strain BEM2, active compounds read low 0.993 | locus YER167W, strain BCK2, active compounds read low 1 | locus YFR010W, strain ubp6, active compounds read low 0.957 | locus YGL078C, strain dbp3, active compounds read low 0.985 | locus YGL086W, strain mad1, active compounds read low 1.03 | locus YGL167C, strain pmr1, active compounds read low 0.976 | locus YGL173C, strain kem1, active compounds read low 0.979 | locus YGL227W, strain vid30, active compounds read low 0.978 | locus YGL240W, strain doc1, active compounds read low 0.966 | locus YGL248W, strain PDE1, active compounds read low 1 | locus YGL253W, strain hxk2, active compounds read low 0.944 | locus YGR078C, strain PAC10, active compounds read low 1.03 | locus YGR135W, strain pre9, active compounds read low 0.983 | locus YGR229C, strain SMI1, active compounds read low 1.04 | locus YGR252W, strain gcn5, active compounds read low 1.02 | locus YHR013C, strain ard1, active compounds read low 0.959 | locus YHR027C, strain rpn1, active compounds read low 0.983 | locus YHR030C, strain SLT2, active compounds read low 1 and 0.991 | locus YHR079C, strain IRE1 (second series), active compounds read low 0.981 | locus YHR079C, strain IRE1, active compounds read low 0.99 | locus YHR094C, strain hxt1, active compounds read low 0.982 | locus YHR129C, strain ARP1, active compounds read low 1 | locus YHR142W, strain chs7, active compounds read low 0.977 | locus YHR200W, strain rpn10, active compounds read low 0.985 | locus YIL066C, strain RNR3, active compounds read low 1.02 | locus YIL073C, strain SPO22, active compounds read low 0.979 | locus YIL125W, strain kgd1, active compounds read low 0.975 | locus YIR030C, strain dcg1, active compounds read low 0.991 | locus YJL092W, strain hpr5, active compounds read low 0.977 | locus YJL095W, strain BCK1 (second series), active compounds read low 0.983 | locus YJL095W, strain BCK1, active compounds read low 1.04 and 0.955 | locus YJL115W, strain asf1, active compounds read low 0.986 | locus YJL129C, strain trk1, active compounds read low 0.966 | locus YJL134W, strain LCB3, active compounds read low 0.991 | locus YJL154C, strain vps35, active compounds read low 0.982 | locus YJL164C, strain tpk1, active compounds read low 1 | locus YJL166W, strain qcr8, active compounds read low 0.98 | locus YJL168C, strain set2, active compounds read low 0.989 | locus YJL187C, strain SWE1 (second series), active compounds read low 1 | locus YJL187C, strain SWE1, active compounds read low 0.981 | locus YJR043C, strain POL32, active compounds read low 1.04 | locus YJR066W, strain TOR1, active compounds read low 0.976 | locus YJR075W, strain HOC1, active compounds read low 1.04 | locus YKL009W, strain mrt4, active compounds read low 0.976 | locus YKL068W, active compounds read low 0.986 | locus YKL085W, strain MDH1 (second series), active compounds read low 0.99 | locus YKL085W, strain MDH1, active compounds read low 0.99 | locus YKL160W, strain elf1, active compounds read low 0.988 | locus YKR001C, strain vps1, active compounds read low 1.01 | locus YKR026C, strain gcn3, active compounds read low 0.978 | locus YKR091W, strain srl3, active compounds read low 0.988 | locus YLL001W, strain dnm1, active compounds read low 0.991 | locus YLL026W, active compounds read low 0.982 | locus YLL041C, strain sdh2, active compounds read low 0.977 | locus YLR027C, strain aat2, active compounds read low 0.98 | locus YLR039C, strain RIC1, active compounds read low 1.09 | locus YLR058C, strain SHM2, active compounds read low 1 | locus YLR102C, strain apc9, active compounds read low 0.977 | locus YLR113W, strain HOG1, active compounds read low 0.991 | locus YLR221C, strain rsa3, active compounds read low 0.953 | locus YLR258W, strain gsy2, active compounds read low 0.969 | locus YLR262C, strain YPT6 (second series), active compounds read low 1.01 | locus YLR262C, strain YPT6, active compounds read low 1.09 | locus YLR268W, strain sec22, active compounds read low 0.996 | locus YLR320W, strain mms22, active compounds read low 0.971 | locus YLR330W, strain CHS5, active compounds read low 0.995 | locus YLR342W, strain FKS1 (second series), active compounds read low 0.995 | locus YLR342W, strain FKS1, active compounds read low 0.969 | locus YLR357W, strain rsc2, active compounds read low 0.95 | locus YLR370C, strain arc18, active compounds read low 0.977 | locus YLR371W, strain rom2, active compounds read low 0.982 | locus YLR384C, strain iki3, active compounds read low 0.974 | locus YLR418C, strain cdc73, active compounds read low 1.03 | locus YML016C, strain PPZ1, active compounds read low 0.997 | locus YML032C, strain rad52, active compounds read low 0.97 | locus YML120C, strain ndi1, active compounds read low 0.992 | locus YML124C, strain tub3, active compounds read low 0.993 | locus YMR058W, strain fet3, active compounds read low 0.973 | locus YMR078C, strain ctf18, active compounds read low 1 | locus YMR125W, strain sto1, active compounds read low 0.982 | locus YMR129W, active compounds read low 0.986 | locus YMR205C, strain PFK2, active compounds read low 1.01 | locus YMR223W, strain ubp8, active compounds read low 1 | locus YMR231W, strain pep5, active compounds read low 0.951 | locus YMR307W, strain GAS1, active compounds read low 1.15 | locus YNL067W, strain RPL9B, active compounds read low 1.03 | locus YNL071W, strain lat1, active compounds read low 0.989 | locus YNL153C, strain GIM3, active compounds read low 1.04 | locus YNL183C, strain NPR1, active compounds read low 0.977 | locus YNL209W, strain ssb2, active compounds read low 0.992 | locus YNL233W, strain BNI4, active compounds read low 1.02 | locus YNL248C, strain rpa49, active compounds read low 0.976 | locus YNL250W, strain rad50, active compounds read low 0.985 | locus YNL271C, strain bni1, active compounds read low 1.01 | locus YNL298W, strain CLA4, active compounds read low 0.968 | locus YNL307C, strain MCK1, active compounds read low 0.982 | locus YNL322C, strain KRE1 (second series), active compounds read low 1 | locus YNL322C, strain KRE1, active compounds read low 1.01 | locus YNR049C, strain mso1, active compounds read low 0.971 | locus YNR052C, strain pop2, active compounds read low 0.983 | locus YOL012C, strain htz1 1.2 | locus YOL147C, strain pex11, active compounds read low 0.989 | locus YOR001W, strain rrp6, active compounds read low 0.956 | locus YOR061W, strain CKA2, active compounds read low 1 | locus YOR069W, strain VPS5, active compounds read low 0.991 | locus YOR070C, strain gyp1, active compounds read low 0.973 | locus YOR080W, strain dia2, active compounds read low 0.972 | locus YOR083W, strain WHI5, active compounds read low 1 | locus YOR106W, strain vam3, active compounds read low 1.03 | locus YOR136W, strain idh2, active compounds read low 0.984 | locus YOR144C, strain elg1, active compounds read low 0.999 | locus YOR184W, strain ser1, active compounds read low 1.02 | locus YOR231W, strain MKK1, active compounds read low 1 | locus YOR265W, strain rbl2, active compounds read low 0.996 | locus YOR270C, strain vph1, active compounds read low 0.971 | locus YOR290C, strain snf2, active compounds read low 0.967 | locus YOR316C, strain cot1, active compounds read low 0.975 | locus YPL051W, strain arl3, active compounds read low 0.965 | locus YPL078C, strain atp4, active compounds read low 0.995 | locus YPL106C, strain sse1, active compounds read low 0.987 | locus YPL240C, strain hsp82, active compounds read low 0.981 | locus YPL241C, strain CIN2, active compounds read low 1.01 | locus YPL256C, strain CLN2, active compounds read low 0.996 | locus YPR119W, strain clb2, active compounds read low 0.997 | locus YPR141C, strain kar3, active compounds read low 0.984 | locus YPR163C, strain tif3, active compounds read low 0.983 | locus YPR167C, strain met16, active compounds read low 1.01 | strain wtn01, active compounds read low 0.98
